Bioassay records (PubChem)
Compounds with a hit are over-represented: about 2.8% of the library has one in this group of screens.
ATXN2 expr inh – inhibitors of ATXN2 expression; HEK-293 ATXN2-luciferase reporter, luminescence, 24 h; 360,000 tested, 0.72% active; AID 1745845; Potency, µM (titrated, usually from 57 µM), for inactives: top-dose activity change, negative = inhibition, usual class: inhibitors; note: potency is the fitted concentration of half-maximal effect; % is set by controls: 0 for no effect and ±100 for the full control effect; nearly all actives have a fitted effect of over 55% in size
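ATXN2-luciferase reporter cells (luciferase flanked by upstream and downstream ATXN2 gene portions) were treated 24 h at 37 °C with compounds at up to 57 uM. SteadyGlo luminescence gave expression; GF-AFC fluorescence gave viability.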
HepG2 viability – counter-screen for TGF-b inhibitors: cytotoxicity in HepG2 cells. HepG2 CAGA-GFP viability, ATP luminescence, 18 h. Potency, µM (series often up to 46.1 µM), inactives show at the highest dose activity change, negative = cytotoxicity, hits mostly cytotoxic. 410,000 tested, 0.76% active. AID 588856; note: potency is the fitted concentration of half-maximal effect
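CellTiter-Glo luminescence gave cytotoxicity after 18 hours at 37 degrees C. The cells were HepG2 CAGA-GFP in 1% FBS DMEM, stimulated with 500 pg/mL TGF-beta after compound addition. %Activity was normalised to no-cell wells (complete cell-killing) and DMSO (no toxicity), and curves were fitted and classified.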
TGFb SMAD3 inh – blocks TGF-b signaling; Potency, µM (titrated, usually from 46.1 µM), for the others: top-dose activity, negative = inhibition, hits mostly inhibitors; 410,000 tested, 1.2% active; AID 588855; HepG2 CAGA-GFP TGF-b/SMAD3 reporter, GFP fluorescence, 18 h; TGF-beta stimulated, 500 pg/mL final; note: potency is the fitted concentration of half-maximal effect; % is set by controls: 0 for no effect and ±100 for the full control effect; nearly all actives have a fitted effect of over 65% in size
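Cell-based qHTS in HEPG2 carrying a CAGA-GFP Smad reporter; compounds added before 500 pg/mL final TGF-beta, 18 h incubation at 37 degrees C, GFP fluorescence quantified per cell by imaging cytometry.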
S2 tox – reduces viability in counter-screen for ATXN expression inhibitors. S2 cells (HEK-293 line with an ATXN2-luciferase reporter) viability, CellTiter-Fluor protease fluorescence, 24 h. Potency, µM (series often up to 56.7 µM), actives largely listed as cytotoxic. 400,000 tested, 0.49% active. AID 651635; note: potency is the fitted concentration of half-maximal effect; nearly all actives have a fitted effect of over 40% in size
Six1-Eya2 inh – Six1/Eya2 interaction inhibition; Q15475+O00167; AlphaScreen GST-Six1/His-Eya2 binding, biochemical; stronger effect = lower value; activity change, % (concentration not given with the values); 360,000 tested, 0.56% active; in the data active = activity change below about -65%; inconclusive = mostly about -30% to -63%; note: % is set by controls: 0 for no effect and ±100 for the full control effect
Target sequence (O00167 whole entry, looked up): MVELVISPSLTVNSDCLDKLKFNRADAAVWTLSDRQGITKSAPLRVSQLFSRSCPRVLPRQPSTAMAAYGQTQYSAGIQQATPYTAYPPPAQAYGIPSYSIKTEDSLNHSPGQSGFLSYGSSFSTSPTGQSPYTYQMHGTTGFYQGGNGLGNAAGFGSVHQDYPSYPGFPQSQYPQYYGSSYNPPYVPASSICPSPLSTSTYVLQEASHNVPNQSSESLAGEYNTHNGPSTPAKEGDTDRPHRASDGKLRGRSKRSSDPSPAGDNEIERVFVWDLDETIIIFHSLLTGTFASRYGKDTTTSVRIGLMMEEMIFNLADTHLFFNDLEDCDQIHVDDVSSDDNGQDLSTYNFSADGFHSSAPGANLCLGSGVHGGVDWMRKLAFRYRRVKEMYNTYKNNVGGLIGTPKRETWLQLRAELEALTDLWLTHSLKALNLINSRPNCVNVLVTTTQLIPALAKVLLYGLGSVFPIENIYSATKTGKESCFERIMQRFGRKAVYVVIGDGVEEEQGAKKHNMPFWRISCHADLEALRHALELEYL
Target sequence (Q15475 whole entry, looked up): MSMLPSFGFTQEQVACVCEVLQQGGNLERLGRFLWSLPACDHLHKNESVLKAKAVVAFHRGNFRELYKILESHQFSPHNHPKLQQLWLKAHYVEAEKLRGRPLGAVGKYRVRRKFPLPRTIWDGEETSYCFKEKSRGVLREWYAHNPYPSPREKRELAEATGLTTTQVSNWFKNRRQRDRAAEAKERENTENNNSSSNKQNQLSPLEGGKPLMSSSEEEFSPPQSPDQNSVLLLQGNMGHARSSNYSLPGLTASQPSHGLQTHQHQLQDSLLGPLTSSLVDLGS
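Homogeneous AlphaScreen proximity assay pairing GST-Six1 with His-tagged Eya2 (added as 5X mix: 250 nM and 500 nM) in 50 mM Tris pH 8.0, 300 mM NaCl, 1 mM TCEP. Glutathione donor and nickel acceptor beads; 1 h, 37 °C, dark.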
CtBP-E1A blk – inhibitors of CtBP/E1A interaction; AlphaScreen GST-E1A/His-CtBP binding, 1536-well; stronger effect = lower value; activity change, % (test concentration not listed); 340,000 tested, 0.49% active; in the data active = activity change below about -65%; inconclusive = mostly about -30% to -63%; note: % is set by controls: 0 for no effect and ±100 for the full control effect
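Homogeneous bead-based format: GST-tagged E1A captured on glutathione donor beads, His-tagged CtBP on nickel acceptor beads; compounds precede bead addition by 2 h at 37 °C.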
Active calls of the source: *; i = inactive; ? = inconclusive; nt = no result given; ! = not active in a repeat; [ ] = remark or other dose. Unless noted, calls come from the whole dose curve; as a rule, active = well fitted curve in the direction sought with a large enough effect; inconclusive = small, poorly fitted or top-dose-only effect, or another doubt; inactive = no such curve, though single readings can be large; an effect the other way counts as inactive or inconclusive.

SMILES | ATXN2 expr inh | HepG2 viability | TGFb SMAD3 inh | S2 tox | Six1-Eya2 inh | CtBP-E1A blk
O=C(CCCN1C(=O)/C(=C\c2cccc(Br)c2)SC1=S)Nc1cccnc1 | ? | -35% | 11µM* | ? | 0 | -5
O=c1oc2ccccc2c(NC2CCCCC2)c1NS(=O)(=O)c1ccc(F)cc1 | -1% | -23% | 13% | i | -1 | 6
CCC(c1nnc(SCC(=O)NC23CC4CC(CC(C4)C2)C3)o1)N(C)C (configuration not stated) | 7% | -25% | 3% | i | 4 | 3
COc1cccc(NC(=O)CSCn2nnc3c(=O)[nH]c(Cc4ccc(F)cc4)nc32)c1 | -14% | 1% | 3% | ? | nt | nt
CCCCCCn1c2c(c(=N)c3c1CCC3)CCC2 | 8.9µM* | -8% | ? | i | -10 | -12
CC(C)(C=O)C1=CC(=O)c2ccccc2C1=O | 16µM* | -101% | ? | nt | ? | 11
CN1CC[C@@H](c2c(O)cc(O)c3c(=O)cc(-c4ccccc4Cl)oc23)[C@@H](O)C1 | 0.15µM* | nt | nt | nt | nt | nt
Cc1ccc(C(=O)N(Cc2cc3cc4c(cc3nc2N2CCOCC2)CCC4)CC2CCCO2)cc1 (configuration not stated) | nt | nt | nt | i | nt | nt
O=C(N/N=C(\Cc1ncc[nH]1)c1ccccc1)c1ccncc1 | ? | -9% | -17% | i | -82* | -90*
O=C(Nc1nc2cc3c(cc2s1)OCCO3)C1=COCCO1 | ? | 8.9µM* | -13% | i | -2 | -8
CCCc1cc(-c2n[nH]c(C)c2-c2ccc(C(=O)OCC)o2)c(O)cc1O | ? | -50% | 14µM* | ? | -7 | -12
CN(CCO)C(=O)c1cn(C2CCN(Cc3cccc4ccccc34)CC2)nn1 | nt | nt | nt | i | nt | nt
CC1CCCN(CCCNS(=O)(=O)c2cc(Br)cc3c2N(C(=O)C2CC2)CC3)C1 (configuration not stated) | 10% | -45% | 0% | i | 0 | -11
CCOc1ccc(C(=O)C(CCC(CN(C)C)C(=O)c2ccc(OCC)cc2)CN(C)C)cc1 (configuration not stated) | 5.6µM* | 2.8µM* | 5µM* | 3.2µM* | 4 | -14
CC(C)(C)n1ncc2c(=O)n(Cc3cccc(C(F)(F)F)c3Cl)cnc21 | nt | 6% | -1% | nt | nt | nt
Cc1cccnc1-c1cccc2c1OC(CNC(=O)C(=O)c1ccccc1)C2 (configuration not stated) | nt | nt | nt | i | nt | nt
CCOc1ccc(CN2C(=O)c3ccccc3Sc3ccc(C(=O)N4CCN(C)CC4)cc32)cc1 | 2% | -53% | ? | i | nt | nt
CC(C)NC(=O)CC(=O)Nc1ccc2nc3n(c(=O)c2c1)CCCCC3 | 1% | -20% | 2% | i | nt | nt
O=C(Nc1ccccc1)c1ccccc1NS(=O)(=O)c1ccc(Cl)s1 | ? | -31% | 13µM* | ? | 3 | 5
CC(=O)c1ccccc1C(=O)NCC1Cc2cccc(-c3cccnc3)c2O1 (configuration not stated) | nt | nt | nt | i | nt | nt
COC(=O)c1ccc(OC(=O)c2ccco2)cc1 | 1% | -5% | -8% | i | ? | 2
Cc1cccc(CNC(=O)c2cnn(-c3ncc4c(n3)-c3ccccc3CC4)c2C2CC2)n1 | nt | nt | nt | i | nt | nt
CCN1CCN(Cc2c(O)ccc3oc(C)c(C(=O)Nc4cccc(C(F)(F)F)c4)c23)CC1 | ? | 13µM* | ? | ? | nt | nt
COc1cc2c(cc1OC)C(C)N(C(=O)c1cc3c(s1)-c1ccccc1OC3)CC2 (configuration not stated) | 25µM* | -29% | 11µM* | ? | -1 | 1
O=C(/C=C/c1cccc([N+](=O)[O-])c1)NCCSCc1ccccc1Cl | 2% | -30% | -8% | i | -18 | -5
SMILES | ATXN2 expr inh | HepG2 viability | TGFb SMAD3 inh | S2 tox | Six1-Eya2 inh | CtBP-E1A blk
Oc1ccc2ccccc2c1/C=N/Nc1nnc(-c2ncc[nH]2)c2ccccc12 | ? | -24% | ? | i | -67* | -73*
O=C(CSc1nc2c([nH]c3ccccc32)c(=O)n1-c1ccc(Cl)cc1)N1CCCCCC1 | 13% | -20% | -9% | i | nt | nt
CN(C)c1ccc(C=c2c3ccccc3n3c2cc(-c2ccc(Cl)cc2)[n+]3C)cc1 | ? | -61% | ? | 11µM* | ? | 18
CCOC(=O)N1CCN(C(=O)CSc2nc3c([nH]c4ccccc43)c(=O)n2C)CC1 | 3% | -75% | 13µM* | i | 4 | 7
C(C#CCCCCCCCCC[n+]1ccccc1)#CCCCCCCCCC[n+]1ccccc1 | 7.1µM*! | -163% | 11µM* | 13µM* | 9 | -6
O=C1CCC[C@@H]2CC(N(Cc3cc4ccccc4s3)c3ccccc3)C[C@@H]3CCN1[C@H]23 (some centres not stated) | nt | 21% | -7% | nt | nt | nt
N#C/C(=C\c1ccc([N+](=O)[O-])o1)c1nc2ccccc2[nH]1 | 13µM* | -35% | ? | i | -5 | -6
Cn1cccc1/C=C1\SC(=S)N(NC(=O)c2ccccc2Cl)C1=O | 5% | 21% | 6% | i | -72* | ?
CC1=NN(C(N)=S)C(=O)C1N=Nc1cccc(C)c1 (configuration not stated) | nt | -38% | 1.8µM* | i | -3 | -1
COc1ccc(Nc2nnc(-c3ccc(C(N)=O)cc3)c3ccccc23)cc1 | -2% | 1% | ? | i | -83* | 5
CCN(CC)c1ccc(/C=C2\C(=O)N(c3nnc(C)c(=O)[nH]3)N=C2C)cc1 | -17% | -55% | ? | i | -92* | -92*
C=C1C(=O)OC2C=C(CO)CCC=C(CO)CC(OC(=O)C(C)C)C12 (configuration not stated) | ? | -88% | 16µM* | ? | 2 | -3
CCC/C=C/c1ccc(CN2C(CC(C)C)C(=O)N(Cc3cn(CCC4OCCCO4)nn3)CCS2(=O)=O)cc1 (configuration not stated) | ? | 16µM* | 13µM* | nt | -6 | ?
CC(=O)[C@@]1(O)CC[C@H]2[C@@H]3C=C(Cl)C4=CC(=O)CC[C@]4(C)[C@H]3CC[C@@]21C | nt | nt | nt | i | nt | nt
O=C(CSc1nc2c(c(=O)[nH]1)CCC2)Nc1cc(C(F)(F)F)ccc1Cl | -4% | -1% | -12% | i | nt | nt
Cc1cc(C)cc(CN2CCOc3ccc(CN4CCC(O)(c5cccnc5)CC4)cc3C2)c1 | nt | nt | nt | i | nt | nt
O=C(c1ccc(Cl)nc1)c1cccs1 | -13% | 20% | 18% | i | 7 | 7
CN1CCc2c(sc3c2C(=O)NC(c2ccccc2)N3)C1 (configuration not stated) | -3% | -15% | 4% | nt | -6 | -10
CC(=O)[C@@]1(O)Cc2c(O)c3c(c(O)c2[C@H](O[C@H]2C[C@H](N)[C@H](O)[C@H](C)O2)C1)C(=O)c1ccccc1C3=O | -74% | -131% | -44% | ? | nt | nt
Cc1ccc(-n2ncc(C(=O)NCCN3CCc4ccccc4C3)c2C2CCN(C(=O)OC(C)(C)C)CC2)c(C)c1 | ? | -45% | 16µM* | nt | nt | nt
CC(=O)N(Cc1cccnc1)c1nc2c(F)cc(F)cc2s1 | nt | -20% | -21% | nt | nt | nt
